Screens: PubChem, National Center for Advancing Translational Sciences (NCATS)
In the library only some 2.2% were active in any assay of this set; here they are far more common.
GLP1R ag = agonists of human GLP-1 receptor; hit rate 0.007% among 380,000; P43220; Potency, µM (highest dose often 45.6 µM), hits mostly activators; HEK293 GLP-1R CRE-luciferase, luminescence, 4-6 h; cells express a hypersensitive GLP-1R form; AID 624172
Target sequence (P43220 whole entry, looked up): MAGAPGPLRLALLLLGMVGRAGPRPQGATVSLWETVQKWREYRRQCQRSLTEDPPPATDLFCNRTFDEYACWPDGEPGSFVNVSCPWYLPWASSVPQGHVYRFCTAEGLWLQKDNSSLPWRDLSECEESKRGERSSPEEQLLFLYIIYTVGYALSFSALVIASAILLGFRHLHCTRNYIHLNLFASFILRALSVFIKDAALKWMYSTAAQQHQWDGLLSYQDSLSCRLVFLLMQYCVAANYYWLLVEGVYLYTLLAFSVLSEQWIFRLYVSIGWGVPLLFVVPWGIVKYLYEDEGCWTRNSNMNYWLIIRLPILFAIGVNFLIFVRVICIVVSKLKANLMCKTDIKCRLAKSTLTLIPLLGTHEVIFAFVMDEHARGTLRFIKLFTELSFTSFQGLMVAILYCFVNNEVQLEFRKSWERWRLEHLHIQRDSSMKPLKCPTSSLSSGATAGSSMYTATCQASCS
MmCpn inh = inhibitors of Methanococcus maripaludis chaperonin TRiC (MmCpn) | purified Mm-Cpn ATPase, ADP Transcreener TR-FRET | hit rate 0.031% among 330,000 | Potency, µM (top dose mostly 76.9 µM), actives largely listed as inhibitors | AID 504842; also: nearly all actives have a fitted effect of over 80% in size
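Quantitative HTS used 25 nM Mm-CPN and 10 uM ATP in magnesium/KCl Tris buffer, pH 7.4, with 1 mM DTT. Hydrolysis ran 30 min at 37°C; ADP was read by HTRF.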
uPA generation = cell surface uPA generation inhibition; cell surface uPA generation assay, qHTS; Potency, µM (doses to about 38.3 µM), actives largely listed as inhibitors; AID 540303; hit rate 0.31% among 330,000; active = well fitted inhibition curve with a large enough effect; inconclusive = small, poorly fitted or top-dose-only effect; inactive = no such curve, though single readings can be large or run the other way; tested in mouse RAW 264.7 cells; also: nearly all actives have a fitted effect of over 55% in size
GLP-1R inv ag = acts as inverse agonist at human GLP-1 receptor; HEK293 GLP-1R CRE-luciferase, luminescence, 24 h; GLP-1R form is constitutively active; Potency, µM (series often up to 38.3 µM), most hits filed as inhibitors; hit rate 1.6% among 410,000; AID 624417; also: nearly all actives have a fitted effect of over 55% in size
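qHTS in 1536-well format: reporter HEK293 cells expressing constitutive GLP-1R activity in DMEM + 10% Nu serum, 24 hr with compounds at 37 deg C, luminescence read after 12 min with detection reagent.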
HEK293 tox = cytotoxic in the GLP-1 receptor inverse agonist counter-screen | HEK293 cAMP-luciferase reporter cells, luminescence, 24 h | Potency, µM (top dose mostly 38.3 µM), hits mostly inhibitors | hit rate 0.13% among 410,000;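 also: loss of luciferase light is scored as toxicity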
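A 23 nL compound transfer followed 12 hours of cell culture at 37 deg C; exposure then lasted 24 hr. Luciferase assay detection reagent was dispensed and plates read for luminescence after a 12 min room-temperature wait.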
CCT modulator = cytosolic chaperonin activity modulation; purified chaperonin ATPase assay, HTRF ADP detection, 30 min; hit rate 0.3% among 360,000; activity change, % (no concentration beside the values), hits read low; in the data active = activity change below about -30%
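Nucleotide hydrolysis assay: TRiC at 20–40 nM final (set by batch activity) with 10 uM ATP, 30 min at 37 °C, in presence of 76 uM compound. Detection by competitive ADP HTRF, 30 min ambient.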
Numbers stand for hits; n = inactive; u = inconclusive; x = no result given; [ ] = dose if it differs, or a comment. Unless noted, calls follow the shape of the dose curve; as a rule, active = well fitted curve in the direction sought with a large enough effect; inconclusive = small, poorly fitted or top-dose-only effect, or another doubt; inactive = no such curve, though single readings can be large; an effect the other way counts as inactive or inconclusive.

SMILES | GLP1R ag | MmCpn inh | uPA generation | GLP-1R inv ag | HEK293 tox | CCT modulator
CC(C)[C@H](NC(=O)c1ccc([N+](=O)[O-])cc1Cl)C(=O)N1CCN(C/C=C/c2ccccc2)CC1 | n | n | n | 10µM | n | n
O=C(Nc1cccc(C(F)(F)F)c1)Nc1ccc2snnc2c1 | n | x | x | 11.2µM | n | x
CCc1ccc(NC(=O)Cn2c(=O)n(CCc3ccccc3)c(=O)c3sc4ccccc4c32)cc1 | n | x | x | n | n | x
COc1ccccc1NCCC(=O)O | n | n | n | n | n | n
C#CC1(OC(C)=O)CCC2C3CCC4=CC(OC(C)=O)CCC4C3CCC21C (centres undefined) | n | x | x | x | x | x
Cc1oc(-c2ccc(C(=O)NCc3ccccc3)cc2)nc1CN1CCc2ccccc21 | x | x | x | 10µM | n | x
Cc1ccc(CNC(=O)c2cnc(N3CCCCC3)c3ccccc23)cc1 | x | x | x | u | n | x
CCOC(=O)c1cc(S(=O)(=O)NCc2ccc(Cl)cc2)[nH]n1 | x | x | x | n | n | x
COc1ccccc1CNc1nc(Nc2ccccc2-n2cccn2)c2sccc2n1 | n | x | x | 3.2µM | n | n
Cc1ccc(NC(=O)c2ccc(CN3CC(=O)N4CCCCC4C3=O)cc2)cc1C (centres undefined) | x | x | x | n | n | x
Cc1cccc(C)c1NC(=S)N(CCN1CCCCCC1)Cc1ccco1 | n | n | n | 10µM | n | n
Cc1cccc(OCc2nc(C#N)c(N3CCCC3)o2)c1 | n | n | n | n | n | -30.2
COc1cc(C(=O)NCC(c2cccs2)N2CCOCC2)cc(Br)c1OCc1ccccc1 (centres undefined) | n | n | u | 6.31µM | n | n
COc1cc(-c2nc3ccc(C)cn3c2Nc2ccc(Cl)cc2)ccc1O | x | x | x | 3.5µM | u | x
CCc1ccccc1NC(=O)Cn1c(=O)n(CCCCCC(=O)NCc2ccc(C)cc2)c(=O)c2sccc21 | x | x | x | n | n | x
O=C(CS(=O)(=O)c1ccc(F)cc1)Nc1nnc(-c2cccs2)o1 | n | n | n | n | n | n
NCCSc1c(-c2ccc(F)cc2)[nH]c2ccccc12 | n | n | n | 10µM | n | n
CCC(Cn1nnc2ccccc2c1=O)NC(=O)Nc1ccc(C)cc1C (centres undefined) | x | x | x | n | n | x
CCOC(=O)Nc1ccc2c(c1)C(=NNC(N)=S)c1ccccc1-2 | n | x | n | u | 4µM | n
CCN1CC(CN(C)Cc2nc(-c3ccc(OC)c4ccccc34)oc2C)CC1=O (centres undefined) | n | n | n | 10µM | u | n
Cc1ccc(Nc2c(-c3ccc(C)cc3)nc3c(C)cccn23)cc1 | x | x | x | 10µM | n | x
C/C(CCc1ccc2c(c1)OCO2)=N\NC(=S)NC(C)C | n | n | n | u | 3.2µM | n
COc1ccc(/C=C/C(=O)Nc2ccc(Cl)c(Cl)c2)cc1OC | x | x | x | 8.91µM | u | x
CC(=O)c1ccc(NC(=O)c2cnn3ccccc23)cc1 | n | n | n | 2.5µM | n | n
CCc1ccc(NC(=O)N2CCOc3ccc(Cl)cc32)cc1 | x | x | x | u | n | x
SMILES | GLP1R ag | MmCpn inh | uPA generation | GLP-1R inv ag | HEK293 tox | CCT modulator
CC1CCCC(C)N1C(=O)Cn1cc(/C=C2/C(=O)Nc3ccccc32)c2ccccc21 (centres undefined) | n | n | n | 5.62µM | u | n
Cc1ccc(-c2cn3nc(N4CCCC(C(=O)Nc5ccc(F)cc5)C4)sc3n2)cc1 (centres undefined) | x | x | x | u | n | x
COc1cc(C)c(C(C)C)cc1S(=O)(=O)NC1CC(C)(C)NC(C)(C)C1 | n | n | n | u | n | n
O=C(Nc1ccccc1C(=O)N/N=C/c1ccccc1)c1ccco1 | n | n | n | n | n | n
NC(=S)N=Nc1c(O)n(Cc2ccccc2)c2ccccc12 | n | n | n | u | u | n
O=C(O)CCNc1ccc(NCCC(=O)O)c2c1C(=O)c1ccccc1C2=O | n | 45µM | n | u | n | n
COc1cc(OC)cc(C(=O)Nc2ccc3nc(N4CCCCC4)cc(C)c3c2)c1 | x | x | x | 11µM | n | x
CCOc1ccc(C(O)(CCC(C)C)C(CN2CCOCC2)c2ccccc2)cc1 (centres undefined) | n | n | n | 3.2µM | u | n
COc1ccc(-c2noc(-c3ccc(N4CCCC4)c([N+](=O)[O-])c3)n2)cc1 | x | x | x | n | n | x
COc1ccc(OC)c(NC(=O)c2cc(S(=O)(=O)NCc3ccco3)ccc2F)c1 | n | n | x | n | n | n
COc1ccc(CNC(=S)N/N=C(\C)c2ccc(OC)cc2)cc1 | n | n | n | u | u | n
CC(C)c1ccc(NC(=O)[C@H](Cc2c[nH]c3ccccc23)NC(=O)[C@@H]2Cc3ccccc3CN2)cc1 | n | n | n | u | n | n
O=C(Nc1cccc(Cl)c1)Nc1ccccc1C(=O)O | n | n | 8.91µM | u | n | n
Cn1c(CN2CCCC2)nc2cc(NS(=O)(=O)c3ccc(Cl)cc3)ccc21 | n | n | n | 3.98µM | n | n
COCCNC(=O)CCn1c(=O)c2cc(OC)c(OC)cc2n(CC(=O)Nc2ccccc2OC)c1=O | x | x | x | n | n | x
CCN(CC)S(=O)(=O)c1cccc(NC(=O)CC2CCCC2)c1 | n | n | n | u | n | n
CCOC(=O)c1c(N)sc(C(=O)Nc2ccccc2)c1C | n | n | 7.9µM | u | n | n
CCN1C(=NCCCCO)N[C@@H](c2ccccc2)C(C(=O)OC)=C1C | x | n | x | x | x | x
COc1ccc(CNC(=O)c2ccc(NC(=O)N3CCCCc4ccccc43)cc2)c(OC)c1 | x | x | x | 11µM | n | x
Cc1ccc(C(C)C)c(OCC(=O)NNC(=O)Nc2ccccc2)c1 | n | x | n | u | n | n
COc1ccc(Cl)cc1NC(=O)Nc1ccccc1C(N)=O | n | n | 3.16µM | n | n | n
COc1ccc(CC(=O)NC(c2ccccc2)c2ccc(C)cc2)c(OC)c1 (centres undefined) | n | n | n | 8.9µM | n | n
COc1cc2ccccc2ccc1=NO | n | x | n | 2.51µM | n | n
O=S(=O)(NCC(c1ccco1)N1CCN(c2ccccc2)CC1)c1ccccc1 (centres undefined) | x | x | x | n | n | x
Cc1ccc(C(=O)N(CCc2ccccc2)Cc2ccccc2)cc1S(=O)(=O)N1CCCCC1 | n | n | n | u | n | n
CCN(c1ccccc1)c1nnc(NC(=O)Nc2ccc(C)cc2)s1 | x | x | x | n | n | x
COc1ccccc1NC(=S)NC(NC(=O)c1ccco1)C(Cl)(Cl)Cl (centres undefined) | n | n | n | u | n | n
